Screening results deposited in PubChem by National Center for Advancing Translational Sciences (NCATS).
Shown is part of a subset that was picked to be rich in hits.
Vaccinia Venus: vaccinia inhibition (Venus reporter); Vaccinia virus Venus reporter expression, fluorescence; Potency, µM (highest dose often 36.5 µM), hits mostly inhibitors; AID 720580; 330,000 compounds, 0.46% hits; calls by dose curve; tested in A549 cells; also: nearly all actives have a fitted effect of over 30% in size
Lassa entry inh: blocks Lassa virus binding to or entry into cells. AID 540256. 300,000 compounds, 1.2% hits. Lassa virus pseudotype entry inhibition, cell reporter. Potency, µM (top dose mostly 37.9 µM), actives largely listed as inhibitors; calls by dose curve; tested in HEK293 cells; also: nearly all actives have a fitted effect of over 50% in size
Shiga inhibitor: Shiga toxin inhibition; 290,000 compounds, 9.2% hits; inhibition, % at 38.7 µM; Vero cells, Shiga toxin protein synthesis inhibition reporter; in the data active = inhibition mostly above about 28%, no sharp cut-off; inactive = mostly below about 43%
MARV entry inh: inhibitors of Marburg virus binding or cell entry. Marburg virus pseudotyped entry inhibition, cell reporter. Potency, µM (series often up to 37.8 µM), hits mostly inhibitors. 300,000 compounds, 1.8% hits. AID 540276; calls by dose curve; tested in HEK293 cells
Cycloheximide cs: affects cycloheximide protein synthesis inhibition readout, counter-screen; AID 2314; 300,000 compounds, 12% hits; cell reporter, cycloheximide protein synthesis inhibition counterscreen; max response, %; in the data active = max response mostly above about 13%, no sharp cut-off; inactive = mostly below about 14%; also: read at 38.3 µM for the half of the compounds with a filed dose
VACV mCherry inh: inhibitors of vaccinia virus infection (mCherry reporter signal); Vaccinia virus mCherry reporter infection, fluorescence; 310,000 compounds, 0.63% hits; Potency, µM (top dose mostly 36.5 µM), usual class: inhibitors; calls by dose curve; tested in A549 cells; also: nearly all actives have a fitted effect of over 35% in size
Hits are given with their value; n = inactive; u = inconclusive; x = no result given; + = active, no number; [ ] = remark or other dose.

SMILES	Vaccinia Venus	Lassa entry inh	Shiga inhibitor	MARV entry inh	Cycloheximide cs	VACV mCherry inh
CC1=C(C)N(C)[C@H](c2ccccc2Br)[C@H](O)C1=O	n	x	x	x	x	n
CCOc1ccc(NC(=O)c2ccccc2-c2ccccc2C(=O)O)cc1	n	n	x	n	x	n
Cc1ccc(/C=C/c2nc3ccccc3[nH]2)cc1	n	2.24µM	x	x	x	n
O=C(c1cnc(N2CCOCC2)c2ccccc12)N1CCN(c2ccccc2)CC1	n	n	x	x	x	n
N#C/C(=C\C=C\c1ccccc1)C(=O)Nc1ccccc1	n	n	n	n	15	n
Cc1noc(C)c1COc1cccc(C(=O)NCCc2c[nH]c3ccccc23)c1	n	10µM	n	u	n	u
COc1ccc(CCN2CC(C(=O)NCCc3ccccc3C(F)(F)F)CCC2=O)cc1 (centres undefined)	x	x	70	x	66	x
Cc1csc(NC(=S)NC(=O)c2ccccc2)n1	n	n	61	u	22	n
CC(=O)c1ccc(NC(=S)NC(=O)/C=C/c2ccc(F)cc2)cc1	n	n	n	n	20	n
CN(CC(=O)Nc1ccc2c(c1)OCO2)S(=O)(=O)c1cccs1	n	n	67.3	u	46.5	u
Cc1ccc(C(C)(C)C)cc1S(=O)(=O)N1CCC(C(=O)N2CCN(c3ccc(O)cc3)CC2)CC1	n	2.8µM	x	u	x	n
O=C(Cc1ccccc1Cl)Nc1nc2ccccc2[nH]1	n	u	31	n	31	n
Cc1ccc(NC(=S)NCCc2c[nH]c3ccccc23)cc1	u	n	n	n	15	u
O=C(CN1CCCC1c1ccc2c(c1)OCCO2)NC(=O)Nc1ccccc1F (centres undefined)	n	n	x	n	x	n
Cc1ccc(C(=O)CNc2ccc(Br)cc2)cc1	x	u	44	u	n	x
O=C(Nc1cccc([N+](=O)[O-])c1)NC1CCCCCCC1	n	u	81.3	u	32.3	n
NC(=O)c1cc2ccc(O)cc2oc1=Nc1ccccc1	n	u	50.3	n	62.9	n
COC(=O)c1ccccc1-c1cc(C)cc2c1OC(CNC(=O)c1cc(C)on1)C2 (centres undefined)	n	x	x	x	x	n
COc1ccc(CCNC(=O)c2cc3c(s2)-c2ccccc2OC3)cc1OC	n	x	x	n	x	n
Cc1ccccc1CS(=O)(=O)Cc1ccc(C(=O)NCCc2ccc(Cl)cc2)o1	n	u	x	x	x	n
O=C(N/N=C/c1cccs1)c1cc(-c2cccc3ccccc23)n[nH]1	u	x	n	n	46.5	n
Cc1ccc(-c2cn(-c3ccccc3)c(SCC(=O)NC3CCS(=O)(=O)C3)n2)cc1C (centres undefined)	n	n	+	u	53	n
Cc1cc(C(=O)N/N=C/c2cccnc2)c2ccccc2n1	n	n	n	u	n	n
Nc1scn[n+]1Cc1cccc2cccnc12	x	x	n	x	n	x
CCOc1ccc(OCc2cccc(C(=O)N3CCCCCC3)c2)cc1	n	3.5µM	+	u	65	n
SMILES	Vaccinia Venus	Lassa entry inh	Shiga inhibitor	MARV entry inh	Cycloheximide cs	VACV mCherry inh
COc1cc(/C=C(\C#N)c2nc3ccccc3[nH]2)cc(Br)c1OCc1ccccc1	n	u	n	u	12	n
COc1ccc(C(=O)CC(=O)C(=O)Nc2ccccc2OC)cc1	x	x	n	x	n	x
COc1cc(/C=C/C(=O)NC(C)(C)C)ccc1OCc1ccccc1	n	u	n	n	n	n
Oc1cccc(Nc2nc(O)c(/C=C3\C=Nc4ccccc43)s2)c1	n	x	94	x	52	u
CCc1ccc2nc(NC(=O)Cn3cnc4ccccc4c3=O)sc2c1	x	x	53	x	29	x
COc1ccc(NC(=O)c2cc(C3CCCCN3S(=O)(=O)Cc3ccccc3)on2)c(C)c1 (centres undefined)	n	x	x	x	x	n
CCOC(=O)c1cc(OC)c2cccc(CN3CCC(C)(C(=O)NCCOC)C3)c2c1 (centres undefined)	n	x	x	x	x	n
O=C(NNC(=S)Nc1ccc(F)cc1F)c1ccco1	x	x	n	x	33	x
O=C(Nc1ccccc1)c1ccc(NCc2ccco2)c(S(=O)(=O)N2CCOCC2)c1	x	u	n	n	10.0	x
Cc1cc(NC(=O)c2c(F)cccc2Cl)no1	n	n	55.9	n	12.9	n
O=C(N/N=C/c1c(F)cccc1Cl)c1cc(C2CC2)[nH]n1	x	x	76.6	x	30.2	x
C=CCSc1nc2ccccc2c(=O)[nH]1	n	x	n	x	n	n
CCCCOc1ccc(C2(C)NC(=O)NC2=O)cc1 (centres undefined)	n	n	n	n	n	n
CC(C)C[C@@H](CN1CCCC1CN1C(=S)NC[C@@H]1Cc1ccc(O)cc1)N1C[C@H](Cc2ccccc2)N(CC2CCCCCC2)C1=S (some centres undefined)	n	x	x	x	x	n
CCOC(=O)c1cc(C)n(CC2CCC(C(=O)Nc3cccc(C)c3)CC2)c1C (centres undefined)	n	n	x	x	x	n
Cc1cc(Cl)ccc1NC(=O)C1CCN(S(=O)(=O)c2ccc3[nH]c(=O)ccc3c2)CC1	n	n	x	x	x	n
O=C(CSc1n[nH]c(-c2ccccc2)n1)N1CCCC1	n	n	65	n	n	n
CN(Cc1ccccc1)c1ncnc2c1nc1n2CCCC1	n	u	x	x	x	n
Cc1cc(C)nc(SCc2cn3cc(Cl)ccc3n2)n1	n	u	n	n	n	n
CN(C)c1ccc(-c2n(C)c3ccccc3[n+]2C)cc1	u	u	52	u	27	u
CCN(CC)S(=O)(=O)c1cccc(NC(=O)COC(=O)C2CC3C=CC2C3)c1 (centres undefined)	x	x	n	x	n	x
Cc1cc(NC(=O)CSc2ccc(Cl)cc2)no1	x	n	n	u	n	x
O=C(CSCc1ccccc1)Nc1ccccc1C(=O)Nc1ccc(C(=O)O)cc1	n	n	n	n	13	n
CCOc1ccccc1OCCC(=O)OCC(=O)Nc1c(C)cc(C)cc1C	n	n	x	n	x	n
Cc1ccc(C(=O)N/N=C/c2c(O)ccc3ccccc23)cn1	u	x	n	x	n	2.2µM
SMILES	Vaccinia Venus	Lassa entry inh	Shiga inhibitor	MARV entry inh	Cycloheximide cs	VACV mCherry inh
COC(=O)c1cnc(SCc2ccc(C)cc2)n1C	n	n	n	n	32	n
Cc1onc(-c2ccccc2)c1C(=O)N1CCC(CO)(Cc2ccccc2)CC1	n	n	n	n	n	n
CCOC(=O)[C@@H]1[C@H]2COc3ccc(Br)cc3[C@H]2N2C(=O)N(c3cccc(F)c3)C(=O)[C@]12C	n	x	n	x	n	n
CSc1ccc(NC(=O)CC(C)=O)cc1	x	n	n	n	n	x
COc1cc(C=CC(=O)c2cc(OC)c(OC)c(OC)c2)cc(OC)c1OC	u	7.94µM	x	u	x	n
O=C(NC(=S)Nc1nc(-c2ccc(Br)cc2)cs1)c1ccco1	n	n	n	u	n	n
O=[N+]([O-])c1ccc(CSc2nc3ccccc3o2)cc1	x	n	121.1	u	35.6	x
O=C(Cn1c(O)c(/C=C2\C=Nc3ccccc32)sc1=O)N1CCOCC1	n	x	n	x	n	n
COc1ccc(C(=O)C[n+]2ccccc2/C=N/O)cc1	n	u	n	u	19	n
COc1ccc(C(=O)Nn2c(SCC(=O)NC3CCCC3)nc3ccccc3c2=O)cc1	x	u	n	u	68.9	x
COc1cc(NC(=O)C2=C(C)OCCS2)c(Cl)cc1C(=O)NCCN(C)C	n	n	n	10µM	n	n
